PubChem BioAssay AID1063 (University of Pittsburgh Molecular Library Screening Center, 2008)
The campaign covered roughly 200,000 compounds. About 18,000 (9%) were called active. Cut-off read from the data, not from the text of the source: active = inhibition above about 50%; inactive = the rest. This excerpt belongs to a sample that is enriched for actives.

test: antileishmanial activity against promastigotes – primary screen (AID 1063); conditions: Leishmania major promastigotes, resazurin fluorescence viability; at 10 µM; active compounds read high;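 note: promastigotes grown with compound for 44 hours at 28 °C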

Row | Compound | inhibition
1 | CCN1C(=O)/C(=C2\SC(N3CCCCC3)=NC2=O)c2ccccc21 | 74.1% (active)
2 | CCOC(=O)c1nc(Nc2ccc(C(=O)OC)cc2)c2ccccc2n1 | 16.3% (inactive)
3 | COc1ccc(O[C@H]2C=C[C@@H](c3ccccc3)O[C@@H]2CO/N=C/C[C@@H]2C=C[C@H](OC(C)=O)[C@@H](COC(C)=O)O2)cc1 | 5.12% (inactive)
4 | COC(=O)c1ccc(N(CC(=O)NC2CCCC2)C(=O)CNC(=O)c2ccco2)cc1 | -5.36% (inactive)
5 | Cc1c(C(=O)O)nnn1-c1nonc1N | -0.68% (inactive)
6 | Cc1cc(-c2ccc(/C=N/n3cnnc3)o2)c([N+](=O)[O-])cc1C | 2.14% (inactive)
7 | COc1cc2sc(C)nc2cc1C | -0.96% (inactive)
8 | COc1ccc(F)c(-c2nc(CN3CCC(c4ccccc4)CC3)c(C)o2)c1 | 48.2% (inactive)
9 | COC(=O)[C@H](Cc1ccccc1)NC(=O)N1CC(C)OC(C)C1 (stereo not given in full) | 15.6% (inactive)
10 | Cc1cc(C)c2nc3nc(C)cc(C)c3c(N)c2c1 | 100% (active)
11 | COC(=O)c1ccccc1NS(=O)(=O)c1ccc2[nH]c(=O)[nH]c2c1 | 86.2% (active)
12 | COc1ccc(CSc2nc(N3CCOCC3)c3c(c2C#N)CC(C)(C)OC3)cc1 | 66.8% (active)
13 | COc1ccc(-n2cc(CNC3CCOCC3)c(-c3cccc(F)c3)n2)cc1 | 31.6% (inactive)
14 | Cc1ccc(OCc2n[nH]c(=S)n2-c2ccccc2)cc1 | 0.68% (inactive)
15 | CSc1ccc(CN(C)CC(=O)NCc2ccc(F)cc2)cc1 | -5.11% (inactive)
16 | O=[N+]([O-])c1ccccc1N/N=C1\CCc2ccccc21 | -1.95% (inactive)
17 | C=CCN1C2CCCC1CC(NC(=S)Nc1cccc(OC)c1)C2 (stereo not given) | 54.3% (active)
18 | COc1ccc(OCC(=O)N2CCN(C(=O)COc3ccccc3)CC2)cc1 | -5.93% (inactive)
19 | CCN1CCN(CCNC(=O)c2ccc(/C=C3/Sc4ccccc4N(Cc4cccc(C)c4)C3=O)cc2)CC1 | 101% (active)
20 | COCCNc1nc2nonc2nc1N(C)Cc1ccc(C)cc1 | 2.88% (inactive)
21 | O=C(CN1CCCCCC1)N1c2ccccc2Sc2ccc(C(F)(F)F)cc21 | 46% (inactive)
22 | Cc1cccc(/C(N)=N/OC(=O)c2ccccc2Cl)c1 | 16.9% (inactive)
23 | Cc1ccc(C(=O)NC(=S)Nc2ccc(N3CCOCC3)cc2)cc1 | -0.73% (inactive)
24 | CC(C)C(=O)NC(NC(=S)NC1CCS(=O)(=O)C1)C(Cl)(Cl)Cl (stereo not given) | -3.47% (inactive)

Row | Compound | inhibition
25 | CC(C)(c1ccccc1)c1ccc(OCCN)cc1 | 51.4% (active)
26 | CCOC(=O)C1CCN(C(=O)c2ccccc2N(C)S(=O)(=O)c2ccccc2)CC1 | 53.4% (active)
27 | Cc1ccn2cc(C(=O)NC3CCN(Cc4ccccc4)CC3)nc2c1 | 4.6% (inactive)
28 | S=C(NCCc1ccccc1)N1CCCCC1 | -2.11% (inactive)
29 | CCC(=O)Nc1sc(C(=O)Nc2ccccc2)c(C)c1C(=O)OC | 0.3% (inactive)
30 | C=CCOc1c(CNn2cn[nH]c2=S)cccc1OC | 25.5% (inactive)
31 | CNC(=S)N1N=C(c2ccccc2)CC1c1ccc(Br)cc1 (stereo not given) | 99.3% (active)
32 | C=CCn1c(SCC(=O)CC(=O)OCC)nc2cc(C(=O)N3CCC(C(N)=O)CC3)ccc2c1=O | -4.29% (inactive)
33 | CCNC(=O)N1c2ccccc2Sc2ccccc21 | 4.94% (inactive)
34 | COc1ccc(S(=O)(=O)NCC2CCCN(C(=O)c3occc3C)C2)cc1 (stereo not given) | -1.89% (inactive)
35 | CN(Cc1ccc2nsnc2c1)Cc1nc(Cc2cccc(F)c2)no1 | -4.63% (inactive)
36 | COc1ccc(NS(=O)(=O)c2cc(NC(=O)CC(=O)c3ccc([N+](=O)[O-])cc3)ccc2C)cc1 | 68.3% (active)
37 | O=C(O)Cc1ccc(NCc2ccccc2Cl)cc1 | -1.01% (inactive)
38 | COc1ccc(CN(C)Cc2nc3cc(OC)c(OC)cc3c(=O)[nH]2)c(OC)c1 | 1.39% (inactive)
39 | CC(=O)c1ccc(OCCN2CCOCC2)cc1 | -0.55% (inactive)
40 | CC(N=Cc1nc(-c2ccccc2)oc1O)c1ccccc1 (stereo not given) | -1.28% (inactive)
41 | Cc1ccnc(NC(=O)c2ccc(Cl)c([N+](=O)[O-])c2)c1 | 28.8% (inactive)
42 | CCN(CC)CCOc1ccc2c(c1)C(=NNC(=O)c1ccccn1)c1cc(OCCN(CC)CC)ccc1-2 | 101% (active)
43 | COc1ccc(C2CC(c3cccs3)=NN2C(=O)CSc2nnc(N)s2)cc1OC (stereo not given) | 2.75% (inactive)
44 | COc1ccc(-c2nn(-c3ccccc3)cc2/C=C\C(=O)Nc2ccc(C(=O)O)cc2)cc1 | -5.87% (inactive)
45 | CCOC(=O)c1ccc[n+](CC(=O)Nc2ccccc2OC(F)F)c1 | 1.13% (inactive)
46 | S=C(NCc1ccc(Cl)cc1)NC1CCCCC1 | 57.3% (active)
47 | CCOC(=O)CSc1nnc(-c2ccc([N+](=O)[O-])cc2)o1 | -7% (inactive)
48 | O=C(O)/C=C/c1ccc(OCCCF)cc1 | -5.86% (inactive)

Row | Compound | inhibition
49 | COc1ccc(CCN=C2SCC(=O)N2Cc2ccccc2)cc1OC | 20.8% (inactive)
50 | O=C(CSc1ccc(-c2ccccc2)nn1)NCC1CCCO1 (stereo not given) | -4.19% (inactive)
51 | Cc1[nH]n(-c2ccccc2)c(=O)c1/C=N/NC(=O)c1ccoc1C | 96.8% (active)
52 | O=C(NCCCN1CCOCC1)c1cnn2c(-c3ccccc3)cc(-c3ccccc3)nc12 | 19% (inactive)
53 | CCOC(=O)c1ccccc1NS(=O)(=O)c1ccc(OC)cc1 | 2.32% (inactive)
54 | O=C(COc1cc(Cl)c(Cl)cc1Cl)NCCc1ccccn1 | -5.85% (inactive)
55 | O=C(/C=C/c1ccc(Cl)cc1Cl)c1cccnc1 | 100% (active)
56 | CC(=O)c1cccc(-n2nnnc2SCC(=O)NNC(=O)C2CCCCC2)c1 | -7.09% (inactive)
57 | Nc1cc(C(F)(F)F)ccc1N1CCOCC1 | 0.97% (inactive)
58 | COCCNc1nc(-n2nc(C)cc2C)nc2sc3c(c12)CCCC3 | 64% (active)
59 | N#C/C(=C(\O)C(F)(F)F)c1nnc2n1CCCCC2 | -2.09% (inactive)
60 | CCN1CCC2(CCN(Cc3cn[nH]c3-c3ccc(OC)c(F)c3)C2)C1 (stereo not given) | 1.79% (inactive)
61 | Cc1ccc(COc2ccc(/C=N/NC(=O)CN3CCCCC3)cc2)cc1 | 5.55% (inactive)
62 | COc1ccc(C(=O)NC(Cc2ccc(OC(=O)c3ccc(OC)cc3)cc2)C(=O)O)cc1 (stereo not given) | -3.89% (inactive)
63 | CCN(CC(=O)NCCc1ccccc1)S(=O)(=O)c1ccc(C)cc1 | 48% (inactive)
64 | Cn1cc(-c2ccccc2)cc(C#N)c1=O | -20% (inactive)
65 | CCC(C)(C)NC(=O)C1c2ccccc2Oc2ccccc21 | 1.22% (inactive)
66 | CN(C)CCCCCN(C)Cc1cc2ccccc2o1 | 11.6% (inactive)
67 | Cc1cc(NC(=O)CSCc2ccccc2C)no1 | -8.79% (inactive)
68 | Cc1ccc(CN2CCC(N3CCC(C(=O)NCC4CCCO4)CC3)CC2)o1 (stereo not given) | -6.4% (inactive)
69 | C=CCCC(=O)Nc1nc(C)c(-c2csc(Nc3ccc(Cl)cc3)n2)s1 | 40.7% (inactive)
70 | Cc1cc(NC(=O)CCC(=O)N(c2cccc(F)c2)C(C(=O)NC2CCCC2)c2ccncc2)no1 (stereo not given) | -6.83% (inactive)
71 | CCCCNS(=O)(=O)c1ccc2nc(SCC(=O)Nc3cc(C)cc(C)c3)[nH]c2c1 | -3.48% (inactive)
72 | Cc1ccc(-n2cc(CN(C)Cc3nccn3C)c(-c3cccc(C)c3)n2)cc1 | 39% (inactive)

Row | Compound | inhibition
73 | CCSC1=NCCN1C(=O)c1ccc(S(=O)(=O)N(CC)CC)cc1 | 2.69% (inactive)
74 | O=C(Cn1c(-c2ccccn2)nc2ccccc21)NCCN1CCOCC1 | -2.96% (inactive)
75 | CCOc1ccccc1C(=O)NCc1ccco1 | -8.32% (inactive)
76 | Cc1cc(C)cc(C(=O)N2CCN=C2SCc2ccc([N+](=O)[O-])cc2)c1 | 20.5% (inactive)
77 | COc1cc(NC(=O)c2ccccc2NS(=O)(=O)c2ccc(Cl)s2)cc(OC)c1 | 74.3% (active)
78 | CCOC(=O)/C=c1\s/c(=C\c2ccc(C#N)cc2)c(=O)n1CC(=O)Nc1cccc(C)c1C | -1.97% (inactive)
79 | Brc1ccc(CSc2ccc(-c3ccco3)nn2)cc1 | 2% (inactive)
80 | Cc1ccsc1C(=O)OCC(=O)c1cc(C)n(CC2CCCO2)c1C (stereo not given) | -1.1% (inactive)
81 | O=C(CSc1ncnc2c1nnn2Cc1ccc(F)cc1)NC1CCCC1 | -6.62% (inactive)
82 | O=C(CSc1nc(O)c(Cc2ccccc2)c(=O)[nH]1)Nc1nc2c(s1)CCCC2 | 2.85% (inactive)
83 | CC(C)C(C)(C#N)NC(=O)CSc1nncn1-c1ccccc1 (stereo not given) | -0.78% (inactive)
84 | O=c1[nH]n(-c2cccc(Cl)c2)c2ncccc12 | -7.31% (inactive)
85 | COc1ccc(NC(=O)c2cccc(NC(=O)c3ccco3)c2)c(OC)c1 | 99.3% (active)
86 | CN(C)/C=C(/C(=O)c1ccccc1)S(=O)(=O)c1ccc(Cl)cc1 | -6.81% (inactive)
87 | O=C(O)/C=C/c1ccc(S(=O)(=O)N2CCCCCC2)cc1 | -3.02% (inactive)
88 | CN(C)CCCN1C(=O)CSC1c1ccc([N+](=O)[O-])cc1 (stereo not given) | 46.8% (inactive)
89 | COc1ccccc1N1CCN(C(=O)CN(Cc2ccc(Cl)cc2)S(C)(=O)=O)CC1 | -0.49% (inactive)
90 | Cc1ccc(Cl)cc1NC(=O)COC(=O)CC(C)(C)C | 34.5% (inactive)
91 | COc1cccc(CN(C)CC(=O)Nc2ccccc2C(=O)Nc2ccccc2)c1 | 16.9% (inactive)
92 | CCOC(=O)c1sc(=NC(=O)/C=C/c2cccs2)n(C)c1C | -7.45% (inactive)
93 | CCOc1ccc2nc(NC(=O)c3cc([N+](=O)[O-])ccc3N3CCOCC3)sc2c1 | 96% (active)
94 | CCOC(=O)COc1ccc(Cl)cc1C1NC(=O)NC(C)=C1C(C)=O (stereo not given) | 0.61% (inactive)
95 | O=C(Nc1ccc2oc(-c3ccc4ccccc4c3)nc2c1)c1cccs1 | -1.1% (inactive)
